A short description of assay [1]: Nuclear factor erythroid 2-related factor 2/antioxidant responsive element (Nrf2/ARE) small molecule agonists: qHTS cell viability counter screen in human keratinocytes (AID 1919968; active = well fitted curve in the direction sought with a large enough effect in the repeat runs; an effect the other way counts as inactive or inconclusive; note: nearly all actives have a fitted effect of over 55% in size; note: potency is the fitted concentration of half-maximal effect). Summed up: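 KeratinoSens HaCaT cells, 1,500/well, preincubated 5 h, then exposed to compounds in DMSO for 23 h at 37 C/5% CO2. Viability read as CellTiter-Fluor fluorescence after 1 h, in the same wells as the ARE-luciferase read.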

Assay [2] can be described thus: Nuclear factor erythroid 2-related factor 2/antioxidant responsive element (Nrf2/ARE) small molecule agonists: luciferase reporter gene qHTS assay in human keratinocytes (AID 1919969). Note: nearly all actives have a fitted effect of over 35% in size. Note: potency is the fitted concentration of half-maximal effect. For orientation: In a reporter assay the amount or activity of a reporter protein is the signal.
Assay [3] addresses Gonadotropin-releasing hormone receptor (Homo sapiens) (UniProt P30968). The assay can be described thus: Human gonadotropin-releasing hormone receptor (GnRHR) small molecule agonists, calcium flux assay in GnRHR-HEK293 cells (AID 1920063). Note: nearly all actives have a fitted effect of over 35% in size. Summed up: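 HEK293 cells stably expressing human GnRHR were dye-loaded for 1 h at 37 C. Compound was added in agonist mode and fluorescence (Ex/Em 480/540) recorded kinetically for 3 min. Fifteen concentrations, triplicates.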
A general note: Calcium assays in cells follow changes in intracellular calcium, usually with a dye or a luminescent sensor.

Assay [4] addresses KiSS-1 receptor (Homo sapiens) (UniProt Q969F8). The assay can be described thus: Human kisspeptin (KISS1R) small molecule agonists, calcium flux assay in KISS1R-HEK293 cells (AID 1920064; active = well fitted curve in the direction sought with a large enough effect in the repeat runs; an effect the other way counts as inactive or inconclusive). The method in brief: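 HEK293 cells stably expressing human KISS1R were loaded with calcium dye for 1 h at 37 C, then given compound; fluorescence (Ex/Em 480/540) was read kinetically for 3 min. Fifteen concentrations, triplicate.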

The nature of assay [5]: G protein-coupled receptor (GPCR) small molecule agonists, calcium flux assay: HEK293 wild type cell line counter screen (AID 1920065). Summed up: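 Wild-type HEK293 cells plated 18 h, loaded with calcium dye 1 h at 37 C, then compounds added in agonist mode (ATP as positive control). Kinetic fluorescence Ex/Em 480/540 recorded 3 min at 1 sec intervals; 15 concentrations, triplicate.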

The nature of assay [6]: p53 small molecule agonists, cell-based qHTS assay with human liver microsomes: qHTS cell viability counter screen (AID 1963579). Note: nearly all actives have a fitted effect of over 45% in size. Note: potency is the fitted concentration of half-maximal effect. Summed up:
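Cells carrying the p53 response-element beta-lactamase reporter are treated for 16 h at 37 C with test compounds in the presence of human liver microsomes and NADPH (both 0.5 mg/mL final); ATP-based CellTiter-Glo luminescence then reports viability.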
In general terms: In qHTS, concentration-response curves come from the screen itself.

Assay [7] in a line: p53 small molecule agonists, cell-based qHTS assay: qHTS cell viability counter screen (AID 1963581). Note: nearly all actives have a fitted effect of over 45% in size. Summed up:
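p53RE-bla HCT-116 cells, compounds added 5 h after plating and incubated 16 h at 37 C. Cytotoxicity measured in the same wells as intracellular ATP by CellTiter-Glo luminescence after 30 min at room temperature.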

In assay [8] the target is 5-hydroxytryptamine receptor 2A (Homo sapiens) (UniProt P28223). The assay can be described thus: 5-hydroxytryptamine receptor 2A (HTR2A) small molecule antagonists, cell-based qHTS assay (AID 1963586). Note: nearly all actives have a fitted effect of over 45% in size. The method in brief:
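Antagonist-mode intracellular calcium assay: DOI (4 nM) added after 5 min compound pre-incubation at room temperature to dye-loaded HTR2A-CHO cells. Fluorescence followed for 3 min, sampled every second.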

For assay [9] the target is unchanged. The assay can be described thus: 5-hydroxytryptamine receptor 2A (HTR2A) small molecule agonists, cell-based qHTS assay (AID 1963587). Note: nearly all actives have a fitted effect of over 30% in size. Summed up: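 CHO cells stably expressing human HTR2A, plated 18 h, loaded with calcium dye 1 h at 37 C. Agonist mode: compounds added and intracellular calcium fluorescence recorded kinetically for 2 min at 1 sec intervals.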

For assay [10], the target named is Muscarinic acetylcholine receptor M1 (Homo sapiens) (UniProt P11229). Kind of assay: Cholinergic receptor muscarinic 1 (CHRM1) small molecule agonists, cell-based qHTS assay (AID 1963589). Note: nearly all actives have a fitted effect of over 35% in size. Summed up:
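CHO cells stably expressing human CHRM1 were loaded with calcium dye for 1 h at 37 C, then compound was added in agonist mode. Intracellular calcium fluorescence was followed kinetically at 1 s intervals. Fifteen concentrations were tested in three independent runs.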

In assay [11] the target is Beta-2 adrenergic receptor (Homo sapiens) (UniProt P07550). The assay can be described thus: Adrenergic beta2 receptor (ADRB2) small molecule antagonists, cell-based qHTS assay (AID 1963592). Note: series mostly up to about 92 µM; nearly all actives have a fitted effect of over 50% in size. The method in brief:
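Cells (CHO, stable ADRB2 overexpression) incubated 18-20hr at 37C; compounds added from DMSO; agonist mix (1nM isoproterenol, 100uM IBMX, 25uM Ro-20-1724) added; 0.5hr RT; d2-cAMP and anti-cAMP-cryptate added; 1hr RT; 665/615 nm read.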

In assay [12] the target is D(2) dopamine receptor (Homo sapiens) (UniProt P14416). The assay can be described thus: Dopamine D2 receptor (DRD2) small molecule agonists, cell-based qHTS assay (AID 1963594). Note: nearly all actives have a fitted effect of over 35% in size. The method in brief: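 HEK293 cells stably expressing human DRD2, pre-treated with PDE inhibitor Ro20-1724 (0.1 mM final) and compound 10 min at room temperature, then stimulated with NKH477 (200nM […]) for 30 min. cAMP read by HTRF (665/620 nm).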

The target is the same in assay [13]. The assay can be described thus: Dopamine D2 receptor (DRD2) small molecule antagonists, cell-based qHTS assay (AID 1963595; active = well fitted inhibition curve with a large enough effect in the signal ratio in the repeat runs, with a control signal flat; the % refers to the signal ratio). The method in brief: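 Readout: HTRF cAMP, cAMP-d2 competing with cellular cAMP for anti-cAMP cryptate, read after 1 h. Cells: DRD2-HEK293. Conditions: 0.1 mM Ro20-1724, 12 nM quinpirole, 200 nM NKH477, 30 min RT.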
The nature of assay [14]: p53 small molecule agonists, cell-based qHTS assay with rat liver microsomes: qHTS cell viability counter screen (AID 1963580). Note: nearly all actives have a fitted effect of over 45% in size. Note: potency is the fitted concentration of half-maximal effect. Summed up:
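Viability is assessed in parallel with the p53 reporter read: HCT-116 p53RE-bla cells receive compounds plus rat microsomes and NADPH (0.5 mg/mL final apiece), incubate 16 h at 37 C, and then CellTiter-Glo luminescence is recorded.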

Assay [15] has as its target Muscarinic acetylcholine receptor M1 (Homo sapiens) (UniProt P11229). Kind of assay: Cholinergic receptor muscarinic 1 (CHRM1) small molecule antagonists, cell-based qHTS assay (AID 1963588). Note: nearly all actives have a fitted effect of over 40% in size. Summed up: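 CHRM1-CHO calcium-flux assay, antagonist mode. Cells were seeded 18 h, dye-loaded 1 h at 37 C and given compound for 5 min at RT, then acetylcholine was added at 50nM. FDSS fluorescence was read 3 min; 15 concentrations, three runs.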

Assay [16] concerns the target Beta-2 adrenergic receptor (Homo sapiens) (UniProt P07550). Kind of assay: Adrenergic beta2 receptor (ADRB2) small molecule agonists, cell-based qHTS assay (AID 1963593).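 Note: CHO cells stably overexpressing human ADRB2.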 Summed up:
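CHO cells stably over-expressing ADRB2 were plated overnight at 37C, then dosed with compounds plus a stimulation mix containing 100uM IBMX and 25uM Ro-20-1724 for 0.5hr at room temperature. cAMP was measured by HTRF competition, 1hr.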

Assay [17] in a line: cAMP Responsive Elements (CRE) small molecule agonists, cell-based qHTS assay (AID 1963590). The method in brief:
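CRE-bla HEK 293T cells, 2,000/well in DMEM with 10% dialyzed FBS and 25 mM HEPES, pre-incubated 18 h at 37 C, then exposed to compound 3 h at 37 C. Beta-lactamase reporter read with LiveBLAzer B/G FRET substrate after 2 h at room temperature.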

Assay [18] is described as follows: cAMP Responsive Elements (CRE) small molecule antagonists, cell-based qHTS assay (AID 1963591; active = well fitted inhibition curve with a large enough effect in the signal ratio in the repeat runs, not every such curve was filed as active; the % refers to the signal ratio). The method in brief: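 CRE-bla HEK293T cells plated 18 h, then given compound plus NKH477 at 0.25 uM final for 3 h at 37C. Beta-lactamase reporter read with LiveBLAzer B/G FRET substrate after 2 h at room temperature.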

Experimental findings from PubChem BioAssay (Tox21) are described below.

A number with no mark means an inactive call. Records with an inconclusive call do not appear. Active and inactive are the calls of the source. Unless noted, calls come from the whole dose curve.

KiSS-1 receptor (Homo sapiens), sequence (Q969F8 whole entry, looked up): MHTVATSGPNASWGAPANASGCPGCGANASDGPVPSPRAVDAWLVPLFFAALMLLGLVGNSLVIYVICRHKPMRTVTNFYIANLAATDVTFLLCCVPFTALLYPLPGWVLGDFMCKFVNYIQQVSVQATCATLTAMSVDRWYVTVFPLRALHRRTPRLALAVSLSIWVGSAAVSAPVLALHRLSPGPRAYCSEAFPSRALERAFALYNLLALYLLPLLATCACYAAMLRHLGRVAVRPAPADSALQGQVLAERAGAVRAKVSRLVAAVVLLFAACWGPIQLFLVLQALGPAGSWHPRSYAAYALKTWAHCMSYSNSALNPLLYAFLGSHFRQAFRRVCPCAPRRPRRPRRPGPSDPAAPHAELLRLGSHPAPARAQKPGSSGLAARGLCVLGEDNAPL
D(2) dopamine receptor (Homo sapiens), sequence (P14416 whole entry, looked up): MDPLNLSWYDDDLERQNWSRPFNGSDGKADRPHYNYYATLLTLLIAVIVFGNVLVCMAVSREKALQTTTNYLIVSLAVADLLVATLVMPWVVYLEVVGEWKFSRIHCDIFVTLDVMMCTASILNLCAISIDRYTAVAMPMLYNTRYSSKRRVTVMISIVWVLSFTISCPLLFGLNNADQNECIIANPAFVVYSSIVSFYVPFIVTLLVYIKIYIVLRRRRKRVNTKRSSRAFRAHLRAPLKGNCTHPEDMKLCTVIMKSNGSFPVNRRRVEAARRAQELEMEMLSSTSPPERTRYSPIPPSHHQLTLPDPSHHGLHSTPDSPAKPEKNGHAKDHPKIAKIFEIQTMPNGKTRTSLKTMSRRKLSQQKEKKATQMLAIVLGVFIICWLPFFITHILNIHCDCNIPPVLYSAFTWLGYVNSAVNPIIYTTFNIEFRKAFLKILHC
Beta-2 adrenergic receptor (Homo sapiens), sequence (P07550 whole entry, looked up): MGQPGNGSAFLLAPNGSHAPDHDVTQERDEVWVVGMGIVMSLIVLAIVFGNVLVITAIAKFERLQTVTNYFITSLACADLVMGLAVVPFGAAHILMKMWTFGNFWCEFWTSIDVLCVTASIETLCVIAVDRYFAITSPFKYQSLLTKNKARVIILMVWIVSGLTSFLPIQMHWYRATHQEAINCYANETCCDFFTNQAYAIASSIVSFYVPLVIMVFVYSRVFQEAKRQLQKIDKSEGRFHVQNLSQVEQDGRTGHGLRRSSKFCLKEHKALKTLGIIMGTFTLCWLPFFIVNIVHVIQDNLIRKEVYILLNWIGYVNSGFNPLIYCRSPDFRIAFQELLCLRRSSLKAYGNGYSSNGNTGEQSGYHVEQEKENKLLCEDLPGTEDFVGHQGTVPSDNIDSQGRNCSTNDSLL
Gonadotropin-releasing hormone receptor (Homo sapiens), sequence (P30968 whole entry, looked up): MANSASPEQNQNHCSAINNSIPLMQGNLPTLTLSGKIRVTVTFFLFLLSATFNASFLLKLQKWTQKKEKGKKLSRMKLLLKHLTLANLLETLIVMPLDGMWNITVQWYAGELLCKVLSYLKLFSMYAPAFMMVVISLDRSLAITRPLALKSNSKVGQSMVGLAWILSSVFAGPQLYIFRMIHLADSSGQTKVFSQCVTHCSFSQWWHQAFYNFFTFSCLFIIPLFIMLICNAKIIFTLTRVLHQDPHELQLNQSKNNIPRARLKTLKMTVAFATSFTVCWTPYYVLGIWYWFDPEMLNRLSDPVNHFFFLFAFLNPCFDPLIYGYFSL
Muscarinic acetylcholine receptor M1 (Homo sapiens), sequence (P11229 whole entry, looked up): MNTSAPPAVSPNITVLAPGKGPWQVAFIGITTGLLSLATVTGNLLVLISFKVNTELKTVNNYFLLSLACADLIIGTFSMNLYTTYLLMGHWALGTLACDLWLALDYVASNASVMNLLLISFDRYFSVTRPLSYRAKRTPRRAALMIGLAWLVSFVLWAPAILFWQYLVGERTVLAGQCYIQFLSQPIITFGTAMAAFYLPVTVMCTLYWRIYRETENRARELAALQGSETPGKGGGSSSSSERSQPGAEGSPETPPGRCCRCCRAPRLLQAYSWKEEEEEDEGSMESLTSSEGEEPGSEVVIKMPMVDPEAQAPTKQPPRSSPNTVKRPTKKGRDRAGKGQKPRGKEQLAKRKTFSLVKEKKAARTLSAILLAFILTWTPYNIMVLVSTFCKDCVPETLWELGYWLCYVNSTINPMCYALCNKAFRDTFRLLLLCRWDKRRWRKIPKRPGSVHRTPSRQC
5-hydroxytryptamine receptor 2A (Homo sapiens), sequence (P28223 whole entry, looked up): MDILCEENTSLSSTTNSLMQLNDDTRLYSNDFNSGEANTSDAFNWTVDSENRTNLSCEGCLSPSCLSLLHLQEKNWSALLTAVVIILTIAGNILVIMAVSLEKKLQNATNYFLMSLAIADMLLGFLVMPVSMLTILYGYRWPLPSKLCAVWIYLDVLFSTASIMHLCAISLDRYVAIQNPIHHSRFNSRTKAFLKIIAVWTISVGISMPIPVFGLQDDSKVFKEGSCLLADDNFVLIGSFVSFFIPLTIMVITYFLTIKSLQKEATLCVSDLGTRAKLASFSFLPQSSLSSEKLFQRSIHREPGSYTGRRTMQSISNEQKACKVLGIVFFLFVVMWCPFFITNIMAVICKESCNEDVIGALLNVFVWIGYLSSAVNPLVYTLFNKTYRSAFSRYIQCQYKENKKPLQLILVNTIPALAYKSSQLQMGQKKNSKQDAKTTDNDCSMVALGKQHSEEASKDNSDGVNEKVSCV

With `C/C=C1/C(=O)C[C@H]2[C@@H]3CCC4=CC(=O)CC[C@]4(C)[C@H]3CC[C@]12C`, the Potency entry in [1], in [3], in [4], in assay [5], in [6] and in assay [7] was “inactive” each time. Further, the Potency result in assay [8], in assay [9], in [10], in assay [11], in assay [12] and in assay [13] was “inactive” each time. Besides, in assay [2], the Potency was 68.4 µM (active).
Take `CN(c1nccc(=O)[nH]1)C1CCN(c2nc3ccccc3n2Cc2ccc(F)cc2)CC1`: the Potency entry in assay [1], in assay [2], in [3], in [4], in [5] and in [6] was “inactive” in each case. The Potency entry in [14], in assay [15], in assay [10], in [11], in assay [16] and in assay [12] was “inactive” each time. In addition, the Potency entry in [13] was “inactive”.
For the compound `N=C1N=C(N)c2cc3ccccc3cc21`, the Potency in assay [1] was 24.3 µM (active); in [2] it was 21.7 µM (active); in assay [6], 45.8 µM (active); in assay [14] it was 45.8 µM (active). Also, the Potency result in assay [3], in [4], in assay [5], in assay [9] and in assay [10] was “inactive” each time.
`OCCOc1cccc(OCCO)c1`: the Potency entry in [1], in [2], in assay [3], in assay [4], in [5] and in assay [6] was “inactive” throughout. For the same compound, the Potency result in [7], in [9], in assay [15], in [10], in assay [17] and in assay [11] was “inactive” each time. Besides, the Potency entry in assay [12] and in assay [13] was “inactive” in each case.
For `CNC(=O)C(c1ccccc1)c1ccccc1`, the Potency entry in assay [1], in assay [2], in [3], in [4], in assay [5] and in assay [6] was “inactive” throughout. Besides, the Potency result in [7], in [8], in assay [9], in [10], in assay [17] and in assay [18] was “inactive” each time. Moreover, the Potency entry in assay [11], in assay [12] and in assay [13] was “inactive” throughout.
Take `CCCCOCC(C)OCC(C)O` (centres undefined): the Potency result in assay [1], in assay [2], in assay [3], in assay [4], in assay [5] and in assay [6] was “inactive” each time. Besides, the Potency entry in [7], in assay [9], in assay [15], in assay [17], in assay [18] and in assay [11] was “inactive” each time. Also, the Potency result in assay [16], in assay [12] and in [13] was “inactive” each time.
Take `CCCCCCCCCCCCCC(=O)OC`: the Potency result in assay [1], in [2], in [3], in assay [4], in assay [5] and in [6] was “inactive” throughout. Further, the Potency entry in [7], in assay [8], in assay [9], in assay [15], in assay [10] and in assay [18] was “inactive” each time. The Potency entry in assay [11] and in assay [13] was “inactive” throughout.
As to `O=C1Cc2ccccc2N1c1c(Cl)cccc1Cl`, the Potency result in [1], in [2], in assay [3], in [4], in assay [5] and in assay [6] was “inactive” in each case. The Potency result in assay [14], in assay [8], in assay [11], in assay [16] and in assay [12] was “inactive” each time.
